SARS PLpro yeast: SARS-CoV PLP inhibition in yeast. S. cerevisiae expressing SARS-CoV PLpro, growth rescue. 330,000 tested, 0.19% active. Potency, µM (doses to about 32.9 µM), inactives show top-dose activity, positive = growth rescue, usual class: activators. AID 485353; note: potency is the fitted concentration of half-maximal effect; 0% is about no effect; nearly all actives have a fitted effect of over 55% in size
Pf growth 48h: inhibits P. falciparum growth in the first generation, 48 h; Potency, µM (doses to about 28.7 µM), for inactives: at the highest dose activity change, negative = inhibition, hits mostly inhibitors; P. falciparum luciferase growth in erythrocytes, 48 h; 310,000 tested, 5.9% active; AID 504832; active = well fitted inhibition curve with a large enough effect; inconclusive = small, poorly fitted or top-dose-only effect, or another doubt; inactive = no such curve, though single readings can be large or run the other way; note: potency is the fitted concentration of half-maximal effect; % is set by controls: 0 for no effect and ±100 for the full control effect
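Here the parasites carry a stable luciferase gene and grow inside erythrocytes in Albumax-based RPMI medium with compound for one erythrocytic cycle. Activity is scored as loss of luminescent signal.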
Cycloheximide cs: counter-screen hit for Shiga toxin inhibitors, cycloheximide. cell reporter, cycloheximide protein synthesis inhibition counterscreen. max response, %. 300,000 tested, 12% active. AID 2314; in the data active = max response mostly above about 13%, no sharp cut-off; inactive = mostly below about 14%; note: read at 38.3 µM for the half of the compounds with a filed dose; 0% is about no effect
Shiga inhibitor: inhibitors of Shiga toxin in Vero cells | 290,000 tested, 9.2% active | inhibition, % at 38.7 µM | AID 2315 | Vero cells, Shiga toxin protein synthesis inhibition reporter; in the data active = inhibition mostly above about 28%, no sharp cut-off; inactive = mostly below about 43%; note: 0% is about no effect
NS1 inh: inhibitors of influenza NS1 protein function; Potency, µM (titrated, usually from 46.1 µM), for the others: top-dose activity, positive = more growth; 270,000 tested, 0.4% active; note: potency is the fitted concentration of half-maximal effect; actives are rising curves; nearly all actives have a fitted effect of over 50% in size
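Growth recovery, yeast-based: influenza A NS1 expressed in S. cerevisiae causes slow growth, and suppressors are detected by OD600. The parent strain without NS1 is used as positive control.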
Pf growth 96h: P. falciparum growth inhibition at 96 hours | P. falciparum luciferase reporter growth, 96 h | Potency, µM (top dose mostly 28.7 µM), for inactives: at the highest dose activity change, negative = inhibition, hits mostly inhibitors | AID 504834 | 320,000 tested, 6.9% active; active = well fitted inhibition curve with a large enough effect; inconclusive = small, poorly fitted or top-dose-only effect, or another doubt; inactive = no such curve, though single readings can be large or run the other way; note: potency is the fitted concentration of half-maximal effect; % is set by controls: 0 for no effect and ±100 for the full control effect
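Plates of compound plus infected erythrocytes (2% hematocrit, 0.05% parasitemia final) incubate 96 hours, 37 C, 5% CO2. Detection reagent added; reduced luminescence from the parasites' luciferase reporter flags inhibition.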
* marks the source's active call; other numbers are inactive results; [ ] = remark or other dose. Sampled rows, rich in hits. Any-hit rate of the full collection: about 21%. Unless noted, calls come from the whole dose curve.

How did COc1cccc(CNC(=O)CCC(=O)N2CC(C)Oc3ccccc32)c1OC (centres undefined) do in these assays?
SARS PLpro yeast: -11%; Pf growth 48h: 17%; Cycloheximide cs: 1; Shiga inhibitor: -4; NS1 inh: 12%; Pf growth 96h: 5.2µM*

How did Cc1ccc(NC(=S)N/N=C/c2ccc([N+](=O)[O-])s2)cc1 do in these assays?
SARS PLpro yeast: -127%; Pf growth 48h: 9.3µM*; Cycloheximide cs: 47*; Shiga inhibitor: active; NS1 inh: -37%; Pf growth 96h: 31%

Results for Cc1cccc(NS(=O)(=O)c2cccc3cccnc23)n1 ?
SARS PLpro yeast: 6%; Pf growth 48h: 8%; Cycloheximide cs: -2; Shiga inhibitor: 9; NS1 inh: -3%; Pf growth 96h: 1.7µM*

What do the screens show for `O=C(CCc1ccccc1)Nc1ccc(N2CCCCC2)cc1`?
SARS PLpro yeast: -10%; Pf growth 48h: 98%; Cycloheximide cs: 33*; Shiga inhibitor: 93*; NS1 inh: 8%; Pf growth 96h: -8%

Results for CC(=O)Oc1ccc(C)cc1 ?
Pf growth 48h: -13%; Pf growth 96h: -15%

Results for O=C(COc1cc2oc(=O)c3c(c2cc1Cl)CCCC3)NCC1CCC(C(=O)O)CC1 (centres undefined) ?
SARS PLpro yeast: -1%; Pf growth 48h: 22%; Cycloheximide cs: -8; Shiga inhibitor: 11; NS1 inh: 4%; Pf growth 96h: inconclusive

How did CC(=O)c1csc(Nc2ccccc2Cl)n1 do in these assays?
SARS PLpro yeast: -2%; Pf growth 48h: 99%; Cycloheximide cs: 33*; Shiga inhibitor: 68*; NS1 inh: -31%; Pf growth 96h: 186%

What do the screens show for `COC(=O)c1cc(-c2ccc3c(c2)OCO3)nc2ccccc12`?
SARS PLpro yeast: 2%; Pf growth 48h: 3%; Cycloheximide cs: 0; Shiga inhibitor: 7; NS1 inh: -3%; Pf growth 96h: 0.41µM*

Results for O=C(OCC(=O)N1CCN(c2ccccc2)CC1)c1cccs1 ?
SARS PLpro yeast: 1%; Pf growth 48h: 6%; Pf growth 96h: 41%

Results for O=C(NCC(c1cccs1)N1CCOCC1)c1ccccc1NS(=O)(=O)c1ccc(Cl)c([N+](=O)[O-])c1 (centres undefined) ?
SARS PLpro yeast: -6%; Pf growth 48h: inconclusive; Cycloheximide cs: 1; Shiga inhibitor: -4; NS1 inh: -13%; Pf growth 96h: 8.3µM*

What do the screens show for `O=C(c1ccco1)N1CCN(C(c2ccc(Cl)cc2)c2nnnn2Cc2ccccc2)CC1` (centres undefined)?
SARS PLpro yeast: 18%; Pf growth 48h: 12µM*; Cycloheximide cs: 13*; Shiga inhibitor: 15; NS1 inh: 6%[9.22 µM]; Pf growth 96h: 10µM*

Results for COc1cccc(CN(C)Cc2nc(C3CC3)no2)c1 ?
SARS PLpro yeast: 0%; Pf growth 48h: 75%; Cycloheximide cs: -1; Shiga inhibitor: -1; NS1 inh: -4%; Pf growth 96h: 12µM*

What do the screens show for `Cc1cc(C)nc(NS(=O)(=O)c2ccc(NC(=O)c3cc(=O)c4ccccc4o3)cc2)n1`?
SARS PLpro yeast: 22%; Pf growth 48h: 20%; Cycloheximide cs: 3; Shiga inhibitor: 21; NS1 inh: -16%; Pf growth 96h: -25%

Results for COc1cc(/C=C(/C#N)C(=O)NC(C)c2ccccc2)cc(OC)c1O (centres undefined) ?
SARS PLpro yeast: -1%; Pf growth 48h: 0%; Cycloheximide cs: -11; Shiga inhibitor: -20; NS1 inh: 2%; Pf growth 96h: -21%

How did CSc1nsc(SCC(=O)Nc2ccc(OC(C)=O)cc2)n1 do in these assays?
SARS PLpro yeast: 0%; Pf growth 48h: 68%; Cycloheximide cs: 27*; Shiga inhibitor: 58; NS1 inh: -1%; Pf growth 96h: 5%

Results for O=C1OC(Cc2ccccn2)C(=O)C1=C1SCCS1 (centres undefined) ?
SARS PLpro yeast: 13%; Pf growth 48h: 5%; Cycloheximide cs: 29*; Shiga inhibitor: active; NS1 inh: 16%; Pf growth 96h: 13%

What do the screens show for `C=CCNc1nc(C(=O)OCC(=O)Nc2ccccc2C(F)(F)F)cs1`?
SARS PLpro yeast: 2%; Pf growth 48h: 9%; Pf growth 96h: -4%

Source: PubChem (National Center for Advancing Translational Sciences (NCATS))
